Screen size: about 52,000 compounds; about 4,300 (8.3%) were called active. This excerpt belongs to a sample that is enriched for actives. A number with no mark means an inactive call. No stated cut-off is given here; in the data, active means survival mostly below about 52% (no sharp cut-off); inactive means mostly above about 56%.
Test system: DeltatarO mutant
Test: growth inhibition of S. aureus wild type versus tarO mutant, primary screen, teichoic acid synthesis inhibitors, RN4220, OD600 (AID 463173)
Settings: OD600, 18 h, stronger effect = lower value, screened at 18.75 µg/mL (by protocol)

| Structure (SMILES) | survival |
| --- | --- |
| COc1cc2c(cc1OC)C(COc1ccc3c(C)cc(=O)oc3c1)N(C(=O)c1ccc(C)c(C)c1)CC2 (stereo not given) | 74% |
| Cc1ccc(NC(=O)c2cnc(N3CCCC3)nc2C)cc1F | 89% |
| CCOC(=O)c1ccccc1NC(=O)CCc1nc(-c2ccc(C)cc2)no1 | 58% |
| CCSc1nc(-c2ccccc2OC)nc2c1Cc1c(CO)cnc(C)c1O2 | 80% |
| COC(=O)c1ccn(-c2nc(-c3ccc(Cl)cc3)cc(C(F)(F)F)n2)n1 | 13% (active) |
| Cc1ccc2nc(NCc3ccc(F)cc3)c3nncn3c2c1 | 121% |
| Cc1ccc2c(=O)cc(C(=O)Nc3c(C)n(C)n(-c4ccccc4)c3=O)oc2c1 | 39% (active) |
| Cc1cccc(Cn2c(SCc3ccc(C(=O)NCCc4ccccc4)cc3)nc3cccnc32)c1 | 115% |
| Nc1n[nH]c(N)c1N=Nc1ccc(Cl)cc1 | 64% |
| Cc1ccc(Cl)cc1NC(c1ccc(F)cc1)c1nnc(-c2ccccc2)o1 (stereo not given) | 86% |
| CCOC(=O)C1CCN(C(c2ccc(C)cc2)c2c(O)cc(C)n(CCOC)c2=O)CC1 (stereo not given) | 76% |
| CC(C)c1ccc(NC(=O)CSC2=Nc3ccccc3C3=NC(CC(=O)NCCc4ccccc4)C(=O)N23)cc1 (stereo not given) | 72% |
| O=C(CSc1ccccn1)Nc1cccc(F)c1 | 85% |
| COc1ccc(OC)c(NC(=O)Nc2cccc(OCc3cc(=O)n4cc(C)ccc4n3)c2)c1 | 101% |
| CCOc1ccc(-c2ccc(NS(=O)(=O)c3cc(C)ccc3OC)cc2)nn1 | 86% |
| Cc1ccc(-c2nnc(Nc3cccc(O)c3)c3ccccc23)cc1S(=O)(=O)N1CCOCC1 | 78% |
| Cc1ccc(Cc2nc3ccccc3nc2SCC(=O)NCc2ccccc2Cl)cc1 | 120% |
| CCCCN(CC)Cc1ccc(CNS(=O)(=O)c2cc3c(cc2Cl)NC(=O)CO3)o1 | 0% (active) |

| Structure (SMILES) | survival |
| --- | --- |
| COc1cccc([C@H]2Nc3ccc(S(=O)(=O)Nc4cc(C)ccc4C)cc3[C@H]3C=CC[C@H]32)c1 | 52% |
| Cc1cccc(N2CCN(S(=O)(=O)c3ccc(F)c(C(=O)Nc4cccc(Cl)c4C)c3)CC2C)c1 (stereo not given) | 85% |
| CCC(CO)NC(=O)C(=O)Nc1c2c(nn1-c1ccc(F)cc1)CSC2 (stereo not given) | 80% |
| COc1ccc2c(c1)CCc1c(C(=O)Nc3c(C)nn(Cc4ccc(Cl)c(Cl)c4)c3C)noc1-2 | 153% |
| Cc1cc2oc(C(=O)Nc3sc4c(c3C(=O)NCc3ccco3)CCC4)cc(=O)c2cc1C | 38% (active) |
| O=S(=O)(NCCc1ccccc1)c1ccc(N2CCCCS2(=O)=O)cc1 | 52% (active) |
| CC(=O)Nc1nonc1-c1nnc(SCC(=O)Nc2cccc(F)c2)n1-c1ccccc1 | 19% (active) |
| Cc1ccc(OC(=O)c2ccco2)cc1C | 61% |
| CC(NC(=O)c1nn(C)c2c1CSc1ccccc1-2)c1ccccc1 (stereo not given) | 76% |
| CCC(Cc1ccccc1)NC(=O)c1csc2c1CCCCC2 (stereo not given) | 125% |
| COc1ccc(OCC(=O)Nc2ccc(-c3nc4cc(C)cc(C)c4o3)cc2)cc1 | 75% |
| Clc1cccc(-c2ccc(CNCCSc3nnnn3-c3ccccc3)o2)c1 | 30% (active) |
| Cc1ccc(C(=O)Nc2ccc3oc(-c4ccccc4C)nc3c2)cc1 | 65% |
| Cc1ccc(CNc2ccc(-c3nc(-c4ccccn4)no3)cc2[N+](=O)[O-])cc1 | 104% |
| CCc1ccc(-c2nc(CSCC(=O)NCc3ccc(C)cc3)c(C)o2)cc1 | -3% (active) |
| N#Cc1nc(-c2ccc(COc3ccc(Cl)cc3)o2)oc1N1CCN(c2ccccc2)CC1 | 64% |
| CCOC(=O)N1CCC(NC(=O)c2ccc3c(c2)N(Cc2ccccc2)C(=O)c2ccccc2S3(=O)=O)CC1 | 52% |
